Reference: PubChem BioAssay (EPA / NIEHS)
“And” between values parts separate entries of the source, which are not always exact repeats. Equal values may be shown once. The source made the active and inactive calls. The calls were made as follows: active = hit-call score of the fitted dose curve at least 0.9, where 1 is the maximum; inactive = score below 0.9.

Read-out: urokinase plasminogen activator (uPA), PLAU (gene 5328)
Experiment: BSK_BE3C_uPA: BioMAP Diversity Plus: BE3C Assay for urokinase plasminogen activator (uPA) Biomarker Activity (AID 2283038);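 as to outcome: uPA read one day after compound addition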
Details: primary human bronchial epithelial cells; actives raise or lower the signal
Experimental: BSK_BE3C is a cell-based, multiplexed-readout assay that uses bronchial epithelial cell, a human lung primary cell, with measurements taken at 24 hours after chemical dosing in a 96-well plate.BSK_BE3CA is an assay component measured in the BSK_BE3C assay. It measures uPA antibody related to regulation of gene expression using ELISA technology.Data from the assay component BSK_BE3CA was analyzed into 1 assay endpoint. This assay endpoint, BSK_BE3CA, was analyzed with bidirectional fitting relative to DMSO as the negative control and baseline of activity. Using a type of binding reporter, gain or loss-of-signal activity can be used to understand changes in the signaling as they relate to the gene PLAU. Furthermore, this assay endpoint can be referred to as a primary readout, because this assay has produced multiple assay endpoints where this one serves a signaling function. To generalize the intended target to other relatable targets, this assay endpoint is annotated to the protease intended target family, where the subfamily is serine protease.
The levels of cell surface (or secreted, indicated by the prefix "s") biomarker endpoints were measured by ELISA. Overt cytotoxicity to cells in confluent adherent cultures (all systems other than the BT system) was assessed by measuring total protein levels using sulforhodamine B (SRB) staining in parallel cultures at the time of biomarker measurements, indicated as SRB endpoints. For proliferation assays for adherent cell types, individual cell types are cultured at sub-confluence and relative cell numbers quantified by SRB staining at time points optimized for each system (48 h: 3C and CASM3C systems; 72 h: BT and HDF3CGF systems; 96 h: SAg system). SRB was performed by staining cells with 0.1% SRB after fixation with 10% TCA and reading wells at 560 nm.Viability and proliferation of PBMC (T cells) was quantified by Alamar Blue reduction for the SAg and BT systems. For PBMC viability (referred to as PBMC Cytotoxicity within the assay endpoint names), cells were plated (75,000/well in a 96-well plate) and then chemical samples added for 1 h before addition of activators, SEB and TSST-1 (20 ng/mL final concentration each). Cells were incubated for 90 h. Then, Alamar Blue (20 uL/well) (Invitrogen, Cat DAL1100) was added for 6 h, and the plates were read with a fluorescence microplate reader at 546/580 nm (excitation/emission). For PBMC proliferation, cells were plated and activated as above but incubated for only 16 h prior to addition of Alamar Blue. Plates were read after 6 h.

SMILES	outcome	AC50
CCCCSP(=O)(SCCCC)SCCCC	inactive	
FC(F)C(F)(F)OCC(Cn1cncn1)c1ccc(Cl)cc1Cl (stereo not given)	inactive	
CCOP(=S)(OCC)OC(Cl)C(Cl)(Cl)Cl (stereo not given)	inactive	
CNC(=O)Oc1cccc2c1OC(C)(C)O2	inactive	
CCCSP(=O)(OCC)Oc1ccc(Br)cc1Cl (stereo not given)	inactive	
CN(C)C(=O)Nc1cccc(C(F)(F)F)c1	inactive	
COP(=O)(NC(C)=O)SC (stereo not given)	inactive	
CC(COc1ccc(Oc2ccccc2)cc1)Oc1ccccn1 (stereo not given)		17.8 µM (active)
Nc1c(Cl)cc([N+](=O)[O-])cc1Cl	inactive	
CC1(C(=O)Nc2ccc(O)c(Cl)c2Cl)CCCCC1	inactive	
CSC1=N[C@@](C)(c2ccccc2)C(=O)N1Nc1ccccc1	inactive	
CCOP(=O)(SC(C)CC)N1CCSC1=O (stereo not given)	inactive	
CC1=NNC(=O)N(/N=C/c2cccnc2)C1	inactive	
CCOP(=O)(OCC)Oc1cc(C)nc(C(C)C)n1	inactive	
CCOP(=S)(Oc1cnc(C(C)(C)C)nc1)OC(C)C (stereo not given)	inactive	
CC(C)N(C(=O)SCC(Cl)=C(Cl)Cl)C(C)C	inactive	
CN(C)NC(=O)CCC(=O)O	inactive	
O=[N+]([O-])c1cc(C(F)(F)F)c(Cl)c([N+](=O)[O-])c1Nc1ncc(C(F)(F)F)cc1Cl		2.19 µM (active) and 1.62 µM (active)
O=c1ccc(=O)[nH][nH]1	inactive	
CC(C1CC1)C(O)(Cn1cncn1)c1ccc(Cl)cc1 (stereo not given)	inactive	

SMILES	outcome	AC50
COc1ccc(C(=CC(=O)N2CCOCC2)c2ccc(Cl)cc2)cc1OC	inactive	
CCC(=NOC/C=C/Cl)C1=C(O)CC(C2CCOCC2)CC1=O (stereo not given)	inactive	
CSc1nc(NC(C)C)nc(NC(C)C)n1	inactive	
CCC(=O)Nc1ccc(Cl)c(Cl)c1	inactive	
CCOP(=S)(OCC)Oc1cc(C)nc(C(C)C)n1	inactive	
CNC(=O)ON=C(SC)C(=O)N(C)C	inactive	
CCCCOC(=O)[C@@H](C)Oc1ccc(Oc2ccc(C#N)cc2F)cc1	inactive	
CC(C)=CC1C(C(=O)OCN2C(=O)C3=C(CCCC3)C2=O)C1(C)C (stereo not given)	inactive	
CCOC(=O)COc1cc(-c2nn(C)c(OC(F)F)c2Cl)c(F)cc1Cl	inactive	
CC[C@H](C)[C@H]1O[C@]2(C=C[C@@H]1C)C[C@@H]1C[C@@H](C/C=C(\C)[C@@H](O[C@H]3C[C@H](OC)[C@@H](O[C@H]4C[C@H](OC)[C@@H](NC)[C@H](C)O4)[C@H](C)O3)[C@@H](C)/C=C/C=C3\CO[C@@H]4[C@H](O)C(C)=C[C@@H](C(=O)O1)[C@]34O)O2		10.9 µM (active)
CN(C)[C@@H]1C(=O)C(C(N)=O)=C(O)[C@@]2(O)C(=O)C3=C(O)c4c(O)cccc4[C@@](C)(O)[C@H]3[C@H](O)[C@@H]12	inactive	
CCOP(=O)(NC(C)C)Oc1ccc(SC)c(C)c1 (stereo not given)	inactive	
CON=C(C(=O)OC)c1ccccc1CON=C(C)c1cccc(C(F)(F)F)c1	inactive	
C#CCC1=C(C)C(OC(=O)C2C(C=C(C)C)C2(C)C)CC1=O (stereo not given)	inactive	
COP(=O)(OC)C(O)C(Cl)(Cl)Cl (stereo not given)	inactive	
Cc1cc(C2CC2)nc(Nc2ccccc2)n1	inactive	
CC(C)[C@H](C(=O)O[C@H](C#N)c1cccc(Oc2ccccc2)c1)c1ccc(Cl)cc1	inactive	
C=C(C)[C@H]1Cc2c(ccc3c2O[C@@H]2COc4cc(OC)c(OC)cc4[C@@H]2C3=O)O1	inactive	
N#CSCSC#N	inactive	
CCC(CC)Nc1c([N+](=O)[O-])cc(C)c(C)c1[N+](=O)[O-]	inactive	
